Target: U3 small nucleolar RNA-associated protein 4 (UniProt Q06679)
Experiment: cross-link between two proteins

Sequence of U3 small nucleolar RNA-associated protein 4 (Q06679 whole entry): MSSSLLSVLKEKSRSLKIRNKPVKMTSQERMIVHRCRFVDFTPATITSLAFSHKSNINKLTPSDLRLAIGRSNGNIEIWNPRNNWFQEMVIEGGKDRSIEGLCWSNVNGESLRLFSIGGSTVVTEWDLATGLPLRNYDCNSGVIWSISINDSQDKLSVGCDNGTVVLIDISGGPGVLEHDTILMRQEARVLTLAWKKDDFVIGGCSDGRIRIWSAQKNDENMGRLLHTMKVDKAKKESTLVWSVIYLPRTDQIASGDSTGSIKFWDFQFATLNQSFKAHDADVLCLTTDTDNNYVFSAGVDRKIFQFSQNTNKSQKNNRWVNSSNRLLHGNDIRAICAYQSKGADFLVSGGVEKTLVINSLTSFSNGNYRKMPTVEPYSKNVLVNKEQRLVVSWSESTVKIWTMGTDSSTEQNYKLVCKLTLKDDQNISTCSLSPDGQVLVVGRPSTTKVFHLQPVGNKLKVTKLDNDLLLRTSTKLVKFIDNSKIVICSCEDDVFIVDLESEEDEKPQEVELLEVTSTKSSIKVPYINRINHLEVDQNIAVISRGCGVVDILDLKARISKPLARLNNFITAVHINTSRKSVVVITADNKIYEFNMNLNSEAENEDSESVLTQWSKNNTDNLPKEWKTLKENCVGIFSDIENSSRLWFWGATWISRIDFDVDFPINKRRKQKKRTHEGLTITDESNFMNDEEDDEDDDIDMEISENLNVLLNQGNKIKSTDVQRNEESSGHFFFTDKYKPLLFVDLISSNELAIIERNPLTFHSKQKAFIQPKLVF

## U3 small nucleolar RNA-associated protein 8, P53276
  listed as a hit: yes
